Reference: PubChem BioAssay
The source made the active and inactive calls.

Columns and labels:
[1] = tested on: Plasmodium falciparum Sir2 (PF13_0152, Sir2A); test: pfSir2 binders on small-molecule microarrays, primary screen, biochemical, small-molecule microarray, 635 nm fluorescence (AID 1098); details: small-molecule microarray binding, fluorescence 635 nm; higher = more signal;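 note: score merges spot fluorescence intensity with its signal-to-noise ratio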
[2] = small-molecule microarray binders of probe aDKK1, primary screen, biochemical, biotinylated probe, 635/667 nm fluorescence (AID 1099); details: higher = more signal;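 note: score merges 667nm spot fluorescence with signal to noise across triplicate slides; reference of the scale not given here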
[3] = small-molecule microarray binders of probe aCHRDL2, primary screen, biochemical, biotinylated probe, 635/667 nm fluorescence (AID 1100); details: higher = more signal
[4] = splicing luciferase reporter signal modulators, primary screen, spliceosome inhibition project, cell-based, HEK293, splice +/- reporter (AID 1101); details: luminescence, 24 h, higher = more signal, called active from +8 up or from −8 down;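 note: HEK293 cells carrying a splicing-competent luciferase reporter gene; test concentration not given here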
[5] = biological target: Fibroblast growth factor 10 (Homo sapiens) (UniProt O15520); test: FGF10 binders on small-molecule microarrays, primary screen, biochemical, small-molecule microarray, 635 nm fluorescence (AID 1102); details: FGF10 binding, fluorescence 635 nm, higher = more signal
Fibroblast growth factor 10 (Homo sapiens), sequence (O15520 whole entry, looked up): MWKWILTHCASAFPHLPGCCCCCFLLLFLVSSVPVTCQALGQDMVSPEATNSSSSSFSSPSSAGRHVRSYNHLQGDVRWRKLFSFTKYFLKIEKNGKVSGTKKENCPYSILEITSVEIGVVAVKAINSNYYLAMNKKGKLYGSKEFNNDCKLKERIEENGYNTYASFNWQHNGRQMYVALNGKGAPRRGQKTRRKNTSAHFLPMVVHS

[6] = tested on: glycogen synthase kinase-3 (GSK3A per assay name; protocol says GSK3B); test: GSK3 binders on small-molecule microarrays, primary screen, biochemical, small-molecule microarray, 635 nm fluorescence, GSK3A (AID 1103); details: small-molecule microarray binding, fluorescence 635 nm; higher = more signal; note: the record names both GSK3A and GSK3B
[7] = biological target: Epidermal growth factor receptor (Homo sapiens) (UniProt P00533); test: EGFR binders on small-molecule microarrays, primary screen, biochemical, small-molecule microarray, 635 nm fluorescence (AID 1104); details: EGFR binding, higher = more signal;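 note: score merges 667 nm emission intensity with spot signal to noise over triplicate slides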
Epidermal growth factor receptor (Homo sapiens), sequence (P00533 whole entry, looked up): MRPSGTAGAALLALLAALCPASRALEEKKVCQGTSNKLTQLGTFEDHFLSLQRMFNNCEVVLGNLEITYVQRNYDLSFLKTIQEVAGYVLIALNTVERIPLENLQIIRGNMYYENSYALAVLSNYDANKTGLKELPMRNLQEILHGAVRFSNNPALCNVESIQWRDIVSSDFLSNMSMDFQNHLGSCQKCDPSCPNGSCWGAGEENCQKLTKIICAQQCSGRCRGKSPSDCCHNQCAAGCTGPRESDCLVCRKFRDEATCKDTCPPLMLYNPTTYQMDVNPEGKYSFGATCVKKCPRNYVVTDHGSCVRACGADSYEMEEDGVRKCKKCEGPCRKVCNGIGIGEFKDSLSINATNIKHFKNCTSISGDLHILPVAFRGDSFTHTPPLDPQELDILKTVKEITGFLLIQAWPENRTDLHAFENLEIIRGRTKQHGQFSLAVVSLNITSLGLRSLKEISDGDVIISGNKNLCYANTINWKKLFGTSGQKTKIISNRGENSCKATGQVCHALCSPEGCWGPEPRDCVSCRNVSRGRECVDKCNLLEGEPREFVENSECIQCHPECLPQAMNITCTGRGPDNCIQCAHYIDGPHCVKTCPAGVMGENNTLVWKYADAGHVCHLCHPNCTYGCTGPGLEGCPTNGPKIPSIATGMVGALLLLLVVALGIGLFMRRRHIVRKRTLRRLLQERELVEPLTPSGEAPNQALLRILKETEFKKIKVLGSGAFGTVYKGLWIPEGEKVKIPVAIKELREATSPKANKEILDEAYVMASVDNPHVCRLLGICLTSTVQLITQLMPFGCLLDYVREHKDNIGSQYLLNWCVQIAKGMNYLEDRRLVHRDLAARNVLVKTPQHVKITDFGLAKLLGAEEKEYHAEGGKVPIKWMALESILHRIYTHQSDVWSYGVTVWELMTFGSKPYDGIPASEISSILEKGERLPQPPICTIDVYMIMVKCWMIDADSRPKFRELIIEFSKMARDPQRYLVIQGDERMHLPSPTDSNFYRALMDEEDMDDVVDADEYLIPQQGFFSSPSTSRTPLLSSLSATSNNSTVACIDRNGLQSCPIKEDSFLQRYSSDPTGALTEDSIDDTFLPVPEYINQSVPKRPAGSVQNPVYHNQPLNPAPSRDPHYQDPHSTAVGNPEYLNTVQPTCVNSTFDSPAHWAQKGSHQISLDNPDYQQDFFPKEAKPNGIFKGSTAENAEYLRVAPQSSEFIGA

[8] = biological target: Follistatin-related protein 3 (Homo sapiens) (UniProt O95633); test: FSTL3 binders on small-molecule microarrays, primary screen, biochemical, small-molecule microarray, 635 nm fluorescence (AID 1105); details: FSTL3 binding, higher = more signal;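 note: score merges emission near 667 nm and signal to noise per printed spot across three slides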
Follistatin-related protein 3 (Homo sapiens), sequence (O95633 whole entry, looked up): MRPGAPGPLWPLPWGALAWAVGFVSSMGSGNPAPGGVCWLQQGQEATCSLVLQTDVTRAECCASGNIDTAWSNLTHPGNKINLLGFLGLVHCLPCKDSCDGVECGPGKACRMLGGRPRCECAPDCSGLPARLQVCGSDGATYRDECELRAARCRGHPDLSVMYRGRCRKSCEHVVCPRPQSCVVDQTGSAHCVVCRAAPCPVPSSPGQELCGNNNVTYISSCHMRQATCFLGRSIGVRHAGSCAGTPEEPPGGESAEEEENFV

[9] = biological target: Dickkopf-related protein 1 (Homo sapiens) (UniProt O94907); test: DKK1 binders on small-molecule microarrays, primary screen, biochemical, small-molecule microarray, 635 nm fluorescence scan (AID 1106); details: DKK1 binding, higher = more signal;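 note: score merges emission near 667 nm with signal to noise over three replicate slides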
Dickkopf-related protein 1 (Homo sapiens), sequence (O94907 whole entry, looked up): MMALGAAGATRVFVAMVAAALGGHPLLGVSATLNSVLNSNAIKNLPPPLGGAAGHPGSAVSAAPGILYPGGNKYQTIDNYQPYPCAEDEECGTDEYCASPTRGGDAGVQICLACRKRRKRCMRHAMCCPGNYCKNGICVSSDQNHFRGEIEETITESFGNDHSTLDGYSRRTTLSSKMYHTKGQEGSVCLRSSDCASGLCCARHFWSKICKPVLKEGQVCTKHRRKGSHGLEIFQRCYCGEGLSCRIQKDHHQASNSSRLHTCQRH

[10] = tested on: Inhibin beta A chain (activin A); test: INHBA (activin A) binders on microarrays, primary screen, biochemical, small-molecule microarray, 635 nm fluorescence scan (AID 1107); details: small-molecule microarray binding, higher = more signal;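 note: mouse activin A protein probed at 4.33 µg/mL on printed slides; score merges bound-protein fluorescence near 667 nm with spot signal-to-noise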

| Compound | composite z-score [1] | composite z-score [2] | composite z-score [3] | z-score [4] | composite z-score [5] | composite z-score [6] | composite z-score [7] | composite z-score [8] | composite z-score [9] | composite z-score [10] |
| --- | --- | --- | --- | --- | --- | --- | --- | --- | --- | --- |
| C=CCC(OC(C)=O)[C@@H]1[C@@H](N(Cc2ccc(-c3cccc(C(F)(F)F)c3)o2)C(=O)c2ccc(C)cc2)c2cc(OCCCO)ccc2N1C(=O)Cc1ccc2ccccc2c1 (stereo not given in full) | -0.291 | -0.183 | 0.314 | -0.337 (inactive) | -0.0662 | -1.46 | -0.206 | -0.458 | -0.214 | 1.14 |
| CC1CC/C=C\[C@H]2OC34C=CCN(C(C)(C)C)C(=O)[C@H]3N(CCO)C(=O)[C@@H]4C2C(=O)O1 (stereo not given in full) | -0.103 | -0.404 | 0.51 | 0.851 (inactive) | -0.98 | -0.496 | -1.33 | -0.755 | -0.739 | -0.0663 |
| C=CCOC(=O)[C@H]1[C@@H]2C(=O)O[C@@H](c3ccccc3)[C@@H](c3ccccc3)N2[C@@H](c2ccc(OCCOC(=O)[C@H]3C[C@H]4C(=O)N[C@@H](CCCCNC(C)=O)C(=O)N4[C@H]3c3ccc(O)cc3)cc2)[C@]12C(=O)Nc1ccc(I)cc12 | 1.33 | -0.182 | -0.717 | -0.0027 (inactive) | 0.707 | 1.11 | 0.506 | 1.26 | 0.667 | 1.02 |
| C=C(CCCC)/C(=C/C[C@H](OC(=O)c1ccncc1)c1ccccc1OCCO)c1cnc2ccccc2c1 | 0.869 | -0.037 | -0.286 | -0.292 (inactive) | 1.08 | 0.898 | 0.591 | 1.49 | 0.472 | 1.66 |
| COCCOC(=O)N1C(=O)[C@@]2(c3cc(C#CCNC(N)=O)ccc31)[C@H](C(=O)N1CCN(c3ncccn3)CC1)[C@H]1C(=O)O[C@H](c3ccccc3)[C@H](c3ccccc3)N1[C@@H]2c1ccc(OCCO)cc1 | 1.08 | 0.223 | 0.329 | -0.729 (inactive) | 1.01 | -0.0506 | 0.498 | 1.37 | 0.204 | 0.63 |
| NC(=O)NCC#Cc1ccc2c(c1)[C@]1(C(=O)N2)[C@H](C(N)=O)[C@H]2C(=O)O[C@H](c3ccccc3)[C@H](c3ccccc3)N2[C@@H]1c1ccc(O)cc1 | 1.51 | -0.912 | -0.142 | -0.712 (inactive) | 0.353 | -0.348 | -0.858 | -0.0676 | -1.27 | 0.778 |
| C=CC1(C(=O)OC)CC=C(C(=O)OC)CC1 (stereo not given) | 0.0006 | -0.259 | -0.425 | -1.38 (inactive) | 0.916 | 1.15 | 0.478 | 0.791 | 0.908 | -0.115 |
| CC(C)[Si](C#Cc1ccc(Oc2ccccc2)cc1)(O[Si](C#Cc1ccc(Oc2ccccc2)cc1)(C(C)C)C(C)C)C(C)C | 1.11 | 0.112 | -0.504 | -0.226 (inactive) | 1.37 | 0.478 | 0.0408 | 0.394 | 0.687 | -0.294 |
| COCCOC(=O)N1C(=O)[C@@]2(c3cc(C#Cc4ccc(OC)cc4)ccc31)[C@H](c1ccc(O)cc1)N1[C@H](c3ccccc3)[C@H](c3ccccc3)OC(=O)[C@H]1[C@@H]2C(=O)N1CCc2cc(OC)c(OC)cc2C1 | 0.888 | 0.267 | -0.0098 | -1.34 (inactive) | 0.636 | 1.2 | 0.386 | 0.914 | 0.75 | -0.0186 |
| CC(C)CNC(=O)[C@@]1(Cc2ccccc2I)c2ccccc2C(=O)N(C2CCCCC2)[C@H]1c1ccc(CO)cc1 | 1.53 | 0.778 | 1.02 | 1.14 (inactive) | 0.51 | -0.218 | -0.272 | 0.248 | -0.271 | 0.504 |
| CO[C@H]1O[C@H](CO)[C@@H](OC(=O)Nc2ccc(Oc3ccccc3)cc2)[C@H](OC(=O)Nc2ccc3c(c2)OCO3)[C@H]1OC(=O)Nc1ccc2c(c1)OCO2 | 1.26 | 0.86 | 0.992 | -1.61 (inactive) | 1.33 | 1.31 | 0.318 | 1.2 | 0.612 | 0.944 |
| CCCCN1CC=CC23O[C@@H]4C=CCCOC(=O)C4[C@H]2C(=O)N(CCCCCCO)[C@@H]3C1=O (stereo not given in full) | 1.45 | -0.466 | -0.112 | 0.705 (inactive) | -1.22 | -0.163 | -0.677 | -0.187 | -1.21 | -0.39 |
| C[C@H]1NC(=O)[C@@]23C(=O)N[C@@H](Cc4ccccc4)C2[C@H](C)[C@@]2(C)O[C@H]2C3/C=C/C/C=C\CNC(=O)[C@@H]2CCCN2C1=O (stereo not given in full) | 0.466 | -0.192 | -0.575 | 0.856 (inactive) | 0.861 | 0.365 | 0.283 | 0.891 | 0.296 | 0.947 |
| COC(=O)[C@@]1(Cc2ccc(OC)cc2)[C@H]2c3cc(C(=O)N(C)C)n(Cc4ccc(S(C)(=O)=O)cc4)c3C[C@H]2CN1C(=O)c1ccccc1 | 1.29 | 0.511 | 0.573 | -0.109 (inactive) | -0.0911 | 0.904 | -0.0743 | 1.08 | 0.0527 | 1.16 |
| O=C1C[C@]2(c3ccc([N+](=O)[O-])cc3)C(=O)N(CC(F)(F)F)c3cc(CO)ccc3[C@H]2N1C1CCCCC1 | -0.535 | 0.246 | 0.564 | 0.465 (inactive) | -0.431 | -0.161 | -1.1 | -0.883 | -0.906 | 0.23 |
| C=C(COC)C(=O)CC[C@@H](OC(C)=O)c1ccc(CO)o1 | 1.38 | 0.0244 | -0.45 | 0.264 (inactive) | 1.24 | 0.139 | -0.42 | 1.52 | 1.48 | 1.38 |
| COCCOC(=O)N1C(=O)[C@@]2(c3cc(C#CC4(O)CCCCCC4)ccc31)[C@H](c1ccc(OCCO)cc1)N1[C@H](c3ccccc3)[C@H](c3ccccc3)OC(=O)[C@H]1[C@@H]2C(=O)N1CCN(c2ncccn2)CC1 | 1 | -0.165 | 0.107 | -0.201 (inactive) | 1.11 | 1.28 | 0.334 | 1.06 | 0.48 | 0.0414 |
